About 4,500 (1.2%) of roughly 360,000 compounds were called active. Many of the other results were omitted from the sample, so actives are more common in it than they were. Values without a mark were called inactive. No stated cut-off is given here; in the data, active means inhibition above about 30%; inactive means the rest.

The nature of this assay: inhibition of GDH and TPI enzymes – biochemical, absorbance, full deck, artefact control for M. tuberculosis FBA inhibitor project, primary screen (AID 588335).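 Further: 0% = DMSO wells and 100% = wells lacking the enzyme.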 The conditions noted are these: GDH-TPI coupled enzyme counterscreen, NADH absorbance; at 4.8 µM; stronger effect = higher value.
Regarding `CC1(C)CC(=O)C(C2c3ccccc3S(=O)(=O)c3ccccc32)C(=O)C1`, the inhibition is 3.51%.

Regarding `CCOC(=O)C(Sc1ncc(C#N)c(N)n1)C(C)C` (stereo unspecified), the inhibition is 5.66%.

For the compound `COc1ccccc1/C=C/C1=NC(=C\N(C)C)/C(=O)O1`, the inhibition was 32.5% (active).

Consider `COc1ccc(-c2nonc2NC(=O)c2oc3ccc(F)cc3c2C)cc1OC`, for which the inhibition is -4.27%.

With `Cc1cc(C(=O)N/N=C/c2ccc(O)c([N+](=O)[O-])c2)c(C)n1-c1ccc(F)cc1`, the inhibition is 51.7% (active).

In the case of `COc1cccc(C(=O)NC(=O)Nc2nc(C)cc(C(F)(F)F)n2)c1`, the inhibition was -10%.

Turning to `CC(C)(C)c1ccc(S(=O)(=O)NC(=O)C2(C)CCN2C(=O)CC2CC2)cc1` (stereo unspecified), the inhibition was 0.89%.

As for `COc1cccc(N2CC(C(=O)NCc3n[nH]c(=O)c4ccccc34)CC2=O)c1` (stereo unspecified), the inhibition was 3.52%.

Turning to `COCCNc1nc(N)c([N+](=O)[O-])c(NCCO)n1`, the inhibition is 26.7%.

In the case of `CCOc1cc(/C=C2\SC(N3CCCC(C)C3)=NC2=O)ccc1O` (stereo unspecified), the inhibition was 14.5%.

As to `CC(=O)N1CCc2cc(Br)cc(S(=O)(=O)CCC(=O)Nc3c(C)n(C)n(-c4ccccc4)c3=O)c21`, the inhibition is 0%.

Take `COc1cc(/C=N/Nc2nn3cnnc3c3ccccc23)cc(OC)c1OC`: the inhibition was 43.1% (active).

`CC(C(=O)N(C)CC(=O)Nc1ccccc1C(F)(F)F)N1C(=O)c2ccccc2C1=O` (stereo unspecified): the inhibition was -1.08%.

With `Cc1cc(NC(=O)CN2C(=O)NC(C)(CCc3ccccc3)C2=O)no1` (stereo unspecified), the inhibition is -0.61%.

On to `Cc1ccc(-c2nn(C(C)(C)C)c3ncnc(N)c23)cc1`, for which the inhibition was 11.5%.

For `C/C(=N\NS(=O)(=O)c1cccc([N+](=O)[O-])c1)c1cc2ccccc2o1`, the inhibition was 22.8%.

On to `CCCOc1cccc(C(=O)NCCCNC(=O)c2cccnc2)c1`, for which the inhibition was -5.19%.

On to `CCOC(=O)c1sc(=S)n(-c2cccc(OC)c2)c1N`, for which the inhibition is 33.3% (active).

In the case of `O=C(O)CCn1cc(C=C2C(=O)NC(=S)NC2=O)c(-c2cccc(Br)c2)n1`, the inhibition was -11.4%.

As for `CCOc1ccc(C(C(=O)NCCOC)N(CCOC)C(=O)CCC(=O)Nc2ccccn2)cc1` (stereo unspecified), the inhibition was 5.17%.

Regarding `O=C1C2CCCN2C(=O)N1CCCCN1CCN(c2cccc(C(F)(F)F)c2)CC1` (stereo unspecified), the inhibition was 15.7%.

With `COc1ccc(C(=O)NCC2CCCCC2)cc1S(=O)(=O)N1CCCC1`, the inhibition was 1.39%.

`CCC(=O)Nc1c(S(=O)(=O)c2ccccc2)c2nc3ccccc3nc2n1Cc1ccccc1`: the inhibition was 27%.

For `O=C(COc1ccc2ccc(=O)oc2c1)NCC(O)c1ccccc1` (stereo unspecified), the inhibition is 7.87%.

`O=C(COc1ccc2oc3c(c2c1)CCCC3)Nc1ccccn1`: the inhibition is -3.77%.

In the case of `Cc1[nH]n(C)c(=O)c1N=Nc1ccc(S(C)(=O)=O)cc1`, the inhibition is 33.3% (active).

Consider `CN(C)S(=O)(=O)c1cccc(NC(=O)COC(=O)c2cc(=O)[nH]c(=O)[nH]2)c1`, for which the inhibition is -1.24%.

As to `O=C1/C(=C/c2ccc3c(c2)OCO3)Oc2cc(OCC(=O)N3CC(O)C[C@H]3C(=O)O)ccc21` (stereo partly specified), the inhibition is 28.4%.

With `Cn1c(CC(=O)NNC(=O)c2ccccc2F)nc2ccccc21`, the inhibition was -6.69%.

Regarding `N#CCC(=O)N/N=C/c1ccc(SCC(=O)Nc2ccccc2)o1`, the inhibition is 15.4%.

As to `O=C(Nc1cnccn1)c1cccnc1`, the inhibition is -10.2%.

As to `Cc1ccccc1-n1c(C)cc(/C=N/NC(=O)c2ccc(CN3CCOCC3)cc2)c1C`, the inhibition was 18.1%.

As to `COC(=O)c1cc(NC(=O)CC2C(=O)NCCN2C(=O)c2ccc(F)cc2)cc(C(=O)OC)c1` (stereo unspecified), the inhibition is 3.86%.

With `Cc1ccc(C(=O)NCC(c2cccs2)N(C)C)cc1S(=O)(=O)N1CCOCC1` (stereo unspecified), the inhibition is 3.9%.

Turning to `C/C(=C(\C#N)C(=O)NCCCN1CCOCC1)N(C)C`, the inhibition was 7.8%.

For `CCOC(=O)N1CCN(C(=O)CSc2nnc(-c3c[nH]c4ccccc34)n2CCOC)CC1`, the inhibition was 21.3%.

On to `CC(=O)C1=C(O)C(=O)N(c2ccc(S(N)(=O)=O)cc2)C1c1ccccc1F` (stereo unspecified), for which the inhibition was 32.2% (active).

As for `CN(C(=O)COC(=O)c1cc(=O)[nH]c2ccccc12)C1CCCCC1`, the inhibition was 10.5%.

Consider `COCCCN(C(=S)Nc1c(C)cc(C)cc1C)C(C)c1ccncc1` (stereo unspecified), for which the inhibition was -1.1%.

For `COc1ccc(C2NCCCC2c2ccccc2)cc1` (stereo unspecified), the inhibition is -3.45%.

On to `CCCOc1ccc2c3c(c(=O)oc2c1OCCC)CCC3`, for which the inhibition was 13.5%.

As to `COCCNC(=S)N/N=C/c1c(C)[nH]c2ccccc12`, the inhibition is 31% (active).

`CCOC(=O)c1sc(-c2cccc([N+](=O)[O-])c2)cc1N`: the inhibition was 5.1%.

As for `COc1ccc(C2=NS(=O)(=O)N(C)C(C(=O)N(C)Cc3ccccc3)=C2)cc1`, the inhibition is 34% (active).

For the compound `COc1ccc(/C=C2\SC(=N)N(c3ccc(F)cc3)C2=O)cc1`, the inhibition was 4.31%.

In the case of `Cc1ccc(C(=O)NNC(=O)c2cc3cc4ccccc4nc3s2)cc1`, the inhibition is 10.2%.

For `COc1ccc(OC)c(NC(=O)C2(C)CCN2C(=O)Cc2ccccc2)c1` (stereo unspecified), the inhibition was 7.08%.

On to `CC1(c2ccc(Cl)cc2Cl)NC(=O)N(CC(=O)Nc2cccnc2Cl)C1=O` (stereo unspecified), for which the inhibition is 0%.

`COCCN(C(=O)c1ccccc1F)c1c(N)n(Cc2ccccc2)c(=O)[nH]c1=O`: the inhibition is -6.6%.

For the compound `Cc1cc(/C=N/NC(=O)CC2(C)OCCO2)c(C)n1-c1ccc(Cl)c(Cl)c1`, the inhibition is 0.72%.

As for `CN1CCN(c2ncc3c(n2)CC(c2ccccc2F)CC3=O)CC1` (stereo unspecified), the inhibition was 4.15%.

Turning to `Cc1ccccc1C(=O)Nc1ccccc1Sc1ccccc1`, the inhibition is -10.9%.

In the case of `Cc1cc(N(C)C)cc(C)[n+]1[O-]`, the inhibition is -1.57%.

In the case of `COc1ccc(CN(C)C(C)C(=O)NC2CCCc3ccccc32)cc1` (stereo unspecified), the inhibition is -4.42%.

As to `COc1cc(OC)cc(C(=O)N[C@H](C(=O)Nc2nc3ccccc3[nH]2)C(C)C)c1`, the inhibition is 12.4%.

Take `COc1ccc(S(=O)(=O)N2CCN(C(=O)c3cccs3)CC2)cc1OC`: the inhibition is -5.51%.

On to `O=C(N/N=C/c1c(O)n(C2CC2)c(=S)[nH]c1=O)c1ccccc1Cl`, for which the inhibition was 40.6% (active).

`C=CCOC(=O)C1=C(C)N=C2SCCC(=O)N2C1/C=C/c1ccccc1OC` (stereo unspecified): the inhibition was 6.07%.

As to `C/C(=N\NC(=O)c1cccnc1)c1ccc(-n2ccnc2)cc1`, the inhibition was 12.6%.

Turning to `CC1(C)CC(=O)C=C(NCc2ccncc2)C1`, the inhibition was 0.7%.

With `O=C(/C=C/c1ccco1)NC(=S)N1CCCCC1`, the inhibition is 10.6%.

On to `COc1ccc(/C=C2\SC(=O)N(CCC(=O)NC3CCS(=O)(=O)C3)C2=O)cc1` (stereo unspecified), for which the inhibition was 41% (active).

As for `CCN(CC)c1ccc(/C=N/NC(=O)CNC(=O)c2cccs2)cc1`, the inhibition is 31.4% (active).

Take `C=CCCC(=O)Nc1nc(C)c(-c2csc(Nc3ccc(Cl)cc3)n2)s1`: the inhibition is 16.8%.

As for `COc1cc(C(=O)NN(CCC#N)C2=NS(=O)(=O)c3ccccc32)cc(OC)c1OC`, the inhibition is 4.46%.

With `O=C(CNC(=O)C1COc2ccccc2O1)N/N=C/c1cc(Br)c(O)c(Br)c1` (stereo unspecified), the inhibition is 33.5% (active).

As for `CCn1c(=O)c2cc(C(=O)Nc3cccc(C(C)=O)c3)sc2c2ccccc21`, the inhibition is -0.68%.

For `Cc1ccc(NC(=O)c2ccc(Oc3ncccn3)cc2)cc1`, the inhibition is 11.6%.

Consider `COc1ccc(-c2cc(=O)c3c(O)cc(O[C@@H]4O[C@H](CO[C@@H]5O[C@@H](C)[C@H](O)[C@@H](O)[C@H]5O)[C@@H](O)[C@H](O)[C@H]4O)cc3o2)cc1O`, for which the inhibition is 37.8% (active).

Take `Cc1nnc(SCc2cccc(Cl)c2)n(N)c1=O`: the inhibition is -5.68%.

Regarding `CCOC(=O)c1sc(NC(=O)C2CSC3(C)CCC(=O)N23)nc1C` (stereo unspecified), the inhibition is 4.14%.

As for `C/C(=N\NC(=S)NC1CCCCC1)c1ccc(C)o1`, the inhibition is 12.9%.

Consider `Cc1ccc(N=C2NC(=O)c3cccc([N+](=O)[O-])c32)cc1`, for which the inhibition is 13.5%.

For `COc1ccc(/C=C/C(=O)Nc2ccc(C34CC5CC(CC(O)(C5)C3)C4)cc2)cc1OC`, the inhibition is 31% (active).

For `Cc1ccc(C(=O)N[C@H](C(=O)N2CCN(c3ncccn3)CC2)C(C)C)cc1`, the inhibition is 4.42%.

For the compound `CC(C)N=C1CCCC1C(=S)SSC(=S)C1CCCC1=NC(C)C` (stereo unspecified), the inhibition is 32.4% (active).

On to `CCCSC1=C(C#N)C(c2ccccc2C)C(C(=O)OC)C(=O)N1` (stereo unspecified), for which the inhibition is 3.67%.

Regarding `Cc1ccc(C)c(NC(=O)NNC(=O)c2ccc3ccccc3c2O)c1`, the inhibition is 12.5%.

Consider `O=C(NCCCNC(=O)c1ccccc1Cl)c1cnccn1`, for which the inhibition was -2.33%.

Turning to `CC(C)=N/N=C1/NC(=O)C(Cc2ccccc2)S1` (stereo unspecified), the inhibition is 1.52%.

For the compound `COc1cc(NC(=O)C2=CC(c3ccco3)=NS(=O)(=O)N2C)cc(OC)c1OC`, the inhibition is 30.4%.

For `Cc1nonc1C(=O)N/N=C/c1ccc(O)cc1`, the inhibition is 29.1%.

On to `Cn1c(SCC(=O)c2ccccc2)ncc(C(=O)Nc2ccc(F)cc2)c1=O`, for which the inhibition is 2.1%.

On to `CCN(CC)c1ccc(/C=N/NC(=O)CNC(=O)c2cccnc2)cc1`, for which the inhibition is 33.1% (active).

As for `O=C(CN1CCOCC1)N1CCCc2c1c(=O)oc1ccc(OCc3ccccc3)cc21`, the inhibition is 31.5% (active).

With `CCN(CC)CCn1c(N)c(S(=O)(=O)c2ccccc2)c2nc3ccccc3nc21`, the inhibition is 31% (active).

On to `O=C(NN=Cc1ccc(N2CCOCC2)cc1)c1cc2ccccc2cc1O`, for which the inhibition was 50.6% (active).

For `CC(=O)c1sc(N/N=C/c2ccc(C(C)C)cc2)nc1C`, the inhibition was 8.98%.

`Cc1csc(CN(C)C(=O)CC2C(=O)NCCN2CC(C)(C)C)n1` (stereo unspecified): the inhibition was -0.64%.

With `CN(C)/C=C1/C(=O)Nc2ccccc21`, the inhibition is 36.4% (active).

Regarding `Cc1nc(Cl)cc(N/N=C/c2ccccc2)n1`, the inhibition was 39.2% (active).

Source of the values: PubChem BioAssay AID588335 (The Scripps Research Institute Molecular Screening Center, 2011).
